Reference: PubChem BioAssay (Tox21)
Records with an inconclusive call do not appear. A call without a number means that no potency is given here. Active and inactive are the calls of the source. Calls come from the whole dose curve; as a rule, active = well fitted curve in the direction sought with a large enough effect in the repeat runs; inconclusive = weak or mixed curves; inactive = no such curve, though single readings can be large; an effect the other way counts as inactive or inconclusive.

What was measured:
[1] = target: Cytochrome P450 2D6 (Homo sapiens) (UniProt P10635); experiment: Cytochrome P450 Family 2 Subfamily D Member 6 (CYP2D6) small molecule antagonists: luciferase reporter qHTS assay (AID 1671196); note: nearly all actives have a fitted effect of over 50% in size; note: potency is the fitted concentration of half-maximal effect
Method in brief: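 Read-out is luminescence from luciferin formed by CYP2D6 turnover of a proluciferin substrate, recorded as relative luminescence units. Reactions ran 1 h at room temperature after NADPH regeneration solution was added.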

[2] = target: Cytochrome P450 2C9 (Homo sapiens) (UniProt P11712); experiment: Cytochrome P450 Family 2 Subfamily C Member 9 (CYP2C9) small molecule antagonists: luciferase reporter qHTS assay (AID 1671198); note: nearly all actives have a fitted effect of over 50% in size; note: potency is the fitted concentration of half-maximal effect
Method in brief: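 Enzyme-substrate mix preincubated with compound 10 min at room temperature; reaction started with NADPH regeneration solution, 1 h 37C. Luminescent luciferin product read after 20 min detection reagent.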

[3] = target: Cytochrome P450 1A2 (Homo sapiens) (UniProt P05177); experiment: Cytochrome P450 Family 1 Subfamily A Member 2 (CYP1A2) small molecule antagonists: luciferase reporter qHTS assay (AID 1671199); note: nearly all actives have a fitted effect of over 50% in size; note: potency is the fitted concentration of half-maximal effect
Method in brief: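 P450-Glo CYP1A2, 1536-well qHTS: enzyme/proluciferin substrate + cpd (DMSO), 10 min RT; NADPH regen, 1 h RT; detection reagent, 20 min; luminescence, RLU.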

[4] = target: Voltage-gated inwardly rectifying potassium channel KCNH2 (Homo sapiens) (UniProt Q12809); experiment: Human Ether-a-go-go-Related Gene (hERG) channel small molecule antagonists: fluorescence cell-based qHTS assay (AID 1671200);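 note: hERG-expressing U2OS cells given a thallium stimulus after FluxOR II dye loading; series mostly up to about 77 µM; nearly all actives have a fitted effect of over 50% in size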
Method in brief: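 Measured: Tl+ flux via fluorescence (480/540 nm) in hERG-expressing U2OS cells after 1 h dye loading at room temperature.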

[5] = target: Cytochrome P450 3A4 (Homo sapiens) (UniProt P08684); experiment: Cytochrome P450 Family 3 Subfamily A Member 4 (CYP3A4) small molecule antagonists: luciferase reporter qHTS assay (AID 1671201); note: nearly all actives have a fitted effect of over 50% in size; note: potency is the fitted concentration of half-maximal effect
Method in brief: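 Setup: enzyme-substrate mix, compound pin transfer, 10 min RT. Reaction: NADPH regeneration solution, 1 h RT. Readout: detection reagent stops turnover, luminescence measured after 20 min, expressed in relative luminescence units.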

[6] = target: Cytochrome P450 2C19 (Homo sapiens) (UniProt P33261); experiment: Cytochrome P450 Family 2 Subfamily C Member 19 (CYP2C19) small molecule antagonists: luciferase reporter qHTS assay (AID 1671197); note: potency is the fitted concentration of half-maximal effect; nearly all actives have a fitted effect of over 65% in size
Method in brief: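 Enzyme-substrate mix with proluciferin substrate (P450-Glo CYP2C19 system) preincubated with compounds 10 min at room temperature; NADPH regeneration solution added, 37C for 1 h; detection reagent stops reaction, luminescence read after 20 min. Ketoconazole positive control.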

Chain of Cytochrome P450 1A2 (Homo sapiens) (P05177 whole entry, looked up): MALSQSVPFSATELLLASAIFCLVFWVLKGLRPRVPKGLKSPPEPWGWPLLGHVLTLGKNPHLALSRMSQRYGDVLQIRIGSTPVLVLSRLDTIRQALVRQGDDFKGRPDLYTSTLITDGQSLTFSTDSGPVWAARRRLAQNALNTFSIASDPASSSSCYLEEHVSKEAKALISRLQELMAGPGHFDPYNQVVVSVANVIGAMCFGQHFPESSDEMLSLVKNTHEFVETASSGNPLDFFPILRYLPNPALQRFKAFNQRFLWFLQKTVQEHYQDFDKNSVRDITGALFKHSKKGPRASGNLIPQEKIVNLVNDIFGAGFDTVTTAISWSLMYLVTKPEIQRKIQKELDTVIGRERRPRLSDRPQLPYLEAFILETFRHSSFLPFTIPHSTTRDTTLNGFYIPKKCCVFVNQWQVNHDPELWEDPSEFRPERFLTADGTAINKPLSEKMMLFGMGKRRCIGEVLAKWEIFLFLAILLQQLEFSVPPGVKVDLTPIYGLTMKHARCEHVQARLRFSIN
Chain of Cytochrome P450 3A4 (Homo sapiens) (P08684 whole entry, looked up): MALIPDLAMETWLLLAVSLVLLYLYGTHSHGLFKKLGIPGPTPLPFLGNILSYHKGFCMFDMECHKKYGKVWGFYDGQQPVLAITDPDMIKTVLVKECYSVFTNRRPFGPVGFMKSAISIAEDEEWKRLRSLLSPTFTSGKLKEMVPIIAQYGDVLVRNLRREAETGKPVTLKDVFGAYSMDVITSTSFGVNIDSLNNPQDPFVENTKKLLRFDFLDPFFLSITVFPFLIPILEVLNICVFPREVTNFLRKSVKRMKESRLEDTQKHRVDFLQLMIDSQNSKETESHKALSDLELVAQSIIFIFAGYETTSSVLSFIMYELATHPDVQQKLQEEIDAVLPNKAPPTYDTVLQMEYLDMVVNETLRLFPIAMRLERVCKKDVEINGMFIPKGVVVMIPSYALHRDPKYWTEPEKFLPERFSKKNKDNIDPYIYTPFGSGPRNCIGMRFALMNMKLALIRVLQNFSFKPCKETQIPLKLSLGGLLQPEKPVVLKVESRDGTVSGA
Chain of Voltage-gated inwardly rectifying potassium channel KCNH2 (Homo sapiens) (Q12809 whole entry, looked up): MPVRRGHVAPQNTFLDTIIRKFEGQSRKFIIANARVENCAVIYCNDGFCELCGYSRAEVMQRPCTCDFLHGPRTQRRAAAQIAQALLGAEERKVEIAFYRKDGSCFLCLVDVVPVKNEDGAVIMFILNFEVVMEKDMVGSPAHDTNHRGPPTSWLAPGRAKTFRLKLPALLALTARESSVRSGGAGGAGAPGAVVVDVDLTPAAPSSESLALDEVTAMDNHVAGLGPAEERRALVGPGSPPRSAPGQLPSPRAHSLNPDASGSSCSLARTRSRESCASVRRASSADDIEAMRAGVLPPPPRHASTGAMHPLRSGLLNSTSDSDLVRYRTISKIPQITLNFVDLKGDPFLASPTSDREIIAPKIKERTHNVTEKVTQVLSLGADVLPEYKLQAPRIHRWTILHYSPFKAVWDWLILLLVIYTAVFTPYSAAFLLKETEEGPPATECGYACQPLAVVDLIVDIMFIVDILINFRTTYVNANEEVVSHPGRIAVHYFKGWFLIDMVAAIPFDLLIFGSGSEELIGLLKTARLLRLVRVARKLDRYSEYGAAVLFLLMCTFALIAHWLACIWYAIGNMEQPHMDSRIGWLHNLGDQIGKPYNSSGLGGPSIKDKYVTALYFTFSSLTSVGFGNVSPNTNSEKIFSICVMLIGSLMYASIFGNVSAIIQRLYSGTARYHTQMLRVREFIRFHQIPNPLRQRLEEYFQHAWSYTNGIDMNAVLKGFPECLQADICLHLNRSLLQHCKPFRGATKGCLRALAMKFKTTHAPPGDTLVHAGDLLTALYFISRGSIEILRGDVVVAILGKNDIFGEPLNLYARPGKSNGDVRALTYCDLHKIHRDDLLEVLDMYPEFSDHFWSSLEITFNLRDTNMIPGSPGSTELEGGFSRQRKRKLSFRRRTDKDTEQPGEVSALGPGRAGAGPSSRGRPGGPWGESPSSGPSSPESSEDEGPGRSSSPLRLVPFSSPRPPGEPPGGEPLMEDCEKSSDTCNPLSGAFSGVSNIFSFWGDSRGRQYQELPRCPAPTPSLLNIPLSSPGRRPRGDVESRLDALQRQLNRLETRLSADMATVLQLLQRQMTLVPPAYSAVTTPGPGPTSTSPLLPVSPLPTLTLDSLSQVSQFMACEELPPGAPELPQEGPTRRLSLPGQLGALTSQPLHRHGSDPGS
Chain of Cytochrome P450 2C9 (Homo sapiens) (P11712 whole entry, looked up): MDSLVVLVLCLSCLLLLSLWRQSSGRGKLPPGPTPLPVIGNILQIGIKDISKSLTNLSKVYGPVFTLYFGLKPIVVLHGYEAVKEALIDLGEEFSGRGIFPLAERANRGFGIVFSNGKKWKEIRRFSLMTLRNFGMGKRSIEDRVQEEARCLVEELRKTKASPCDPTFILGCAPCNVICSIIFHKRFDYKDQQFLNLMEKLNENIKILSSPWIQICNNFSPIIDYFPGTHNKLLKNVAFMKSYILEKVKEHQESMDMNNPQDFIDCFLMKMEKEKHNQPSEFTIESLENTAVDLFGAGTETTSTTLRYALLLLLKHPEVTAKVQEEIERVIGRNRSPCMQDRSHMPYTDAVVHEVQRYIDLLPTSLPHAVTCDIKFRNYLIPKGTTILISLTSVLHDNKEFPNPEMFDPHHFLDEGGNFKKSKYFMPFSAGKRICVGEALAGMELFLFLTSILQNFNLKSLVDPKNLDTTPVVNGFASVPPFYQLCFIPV
Chain of Cytochrome P450 2D6 (Homo sapiens) (P10635 whole entry, looked up): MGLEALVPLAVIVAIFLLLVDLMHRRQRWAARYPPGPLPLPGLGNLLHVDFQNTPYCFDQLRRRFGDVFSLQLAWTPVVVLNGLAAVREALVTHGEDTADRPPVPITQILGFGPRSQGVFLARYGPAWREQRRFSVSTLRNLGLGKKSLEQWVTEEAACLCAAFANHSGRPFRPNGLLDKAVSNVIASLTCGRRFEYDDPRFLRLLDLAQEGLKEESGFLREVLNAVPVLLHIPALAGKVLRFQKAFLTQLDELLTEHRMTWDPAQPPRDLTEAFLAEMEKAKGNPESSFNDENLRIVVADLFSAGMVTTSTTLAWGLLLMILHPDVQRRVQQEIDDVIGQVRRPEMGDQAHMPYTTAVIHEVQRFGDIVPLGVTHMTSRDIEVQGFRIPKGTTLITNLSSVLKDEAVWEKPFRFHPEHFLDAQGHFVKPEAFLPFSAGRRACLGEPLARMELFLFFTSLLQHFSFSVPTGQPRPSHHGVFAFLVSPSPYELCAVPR
Chain of Cytochrome P450 2C19 (Homo sapiens) (P33261 whole entry, looked up): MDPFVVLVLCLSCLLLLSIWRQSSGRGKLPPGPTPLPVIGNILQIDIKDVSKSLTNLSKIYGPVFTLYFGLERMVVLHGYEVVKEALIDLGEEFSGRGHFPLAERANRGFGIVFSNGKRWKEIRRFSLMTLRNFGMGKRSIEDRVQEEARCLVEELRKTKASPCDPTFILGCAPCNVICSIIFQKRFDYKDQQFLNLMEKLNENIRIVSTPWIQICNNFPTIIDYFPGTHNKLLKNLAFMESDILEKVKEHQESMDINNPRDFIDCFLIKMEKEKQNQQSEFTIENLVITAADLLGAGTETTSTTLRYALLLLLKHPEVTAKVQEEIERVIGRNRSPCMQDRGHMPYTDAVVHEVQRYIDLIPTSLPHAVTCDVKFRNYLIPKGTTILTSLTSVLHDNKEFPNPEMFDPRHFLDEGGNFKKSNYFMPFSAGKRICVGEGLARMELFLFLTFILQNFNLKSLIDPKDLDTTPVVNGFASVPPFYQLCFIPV

Row | Compound | Potency [1] | Potency [2] | Potency [3] | Potency [4] | Potency [5] | Potency [6]
1 | Cc1ccc(Cl)c(Nc2ccccc2C(=O)O)c1Cl | inactive | 17.4 µM (active) | inactive | inactive | inactive | –
2 | CCCCN1CCCC1C(=O)Nc1c(C)cc(C)cc1C (stereo unspecified) | 3.09 µM (active) | inactive | inactive | inactive | – | –
3 | CC(=O)OCC(=O)NCCCOc1cccc(CN2CCCCC2)c1 | 15.5 µM (active) | inactive | inactive | inactive | inactive | –
4 | Cc1cc2c(OCC(CNC(C)(C)C)OC(=O)c3ccccc3)cccc2[nH]1 (stereo unspecified) | 0.692 µM (active) | 7.76 µM (active) | inactive | – | – | –
5 | CCCCN(CCCC)C(C(N)=O)c1ccc(OC)cc1 (stereo unspecified) | 0.977 µM (active) | – | – | inactive | – | 15.5 µM (active)
6 | FC(F)(F)c1ccccc1Cl | 46 µM (active) | inactive | inactive | inactive | inactive | –
7 | CC[C@]1(O)C[C@H]2CN(CCc3c([nH]c4ccccc34)[C@@](C(=O)OC)(c3cc4c(cc3OC)N(C=O)[C@H]3[C@@](O)(C(=O)OC)[C@H](OC(C)=O)[C@]5(CC)C=CCN6CC[C@]43[C@@H]65)C2)C1 | inactive | inactive | – | inactive | 12.3 µM (active) | –
8 | C/C=C(/C(=C/C)c1ccc(O)cc1)c1ccc(O)cc1 | inactive | 17.4 µM (active) | – | inactive | – | –
9 | Cc1ccc(OC(=O)c2ccccc2O)cc1 | inactive | 35.6 µM (active) | 35.6 µM (active) | – | inactive | –
10 | C=C(C)C(=O)OCCCCCCCCCCCCC | inactive | inactive | inactive | inactive | 55.7 µM (active) | –
11 | CN1C(C(=O)Nc2ccccn2)=C(O)c2sccc2S1(=O)=O | inactive | 13.8 µM (active) | inactive | inactive | inactive | –
